# Bioassay records as filed in PubChem BioAssay.
# DRD3 antagonist: antagonists of human D3 dopamine receptor | D3R cells, DiscoveRx beta-arrestin luminescence, antagonist mode; stronger effect = lower value | AID 652054 | max response, negative = inhibition, % | P35462 | hit rate 2.5% among 360,000; in the data active means max response below about -50%; further: on the % scale 0 is the no-effect control and ±100 the full control effect
# Target sequence (P35462 whole entry, looked up): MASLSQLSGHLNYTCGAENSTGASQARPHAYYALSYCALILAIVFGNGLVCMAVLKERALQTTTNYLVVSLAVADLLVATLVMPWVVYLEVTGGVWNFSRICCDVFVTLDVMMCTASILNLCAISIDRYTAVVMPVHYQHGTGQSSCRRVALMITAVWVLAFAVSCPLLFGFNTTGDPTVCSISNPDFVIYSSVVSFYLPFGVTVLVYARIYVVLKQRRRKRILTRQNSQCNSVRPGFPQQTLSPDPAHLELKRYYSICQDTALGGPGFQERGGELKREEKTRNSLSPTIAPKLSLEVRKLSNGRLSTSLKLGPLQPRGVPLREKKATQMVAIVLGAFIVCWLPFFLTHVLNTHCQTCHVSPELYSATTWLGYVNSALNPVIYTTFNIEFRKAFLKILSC
#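 Cells expressing the human receptor were seeded at 1500 cells/well, incubated overnight at 37 degrees C in 5% CO2, then exposed to library compounds with dopamine controls for 90 minutes at 37 degrees C before luminescent detection.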
# D3 ag: D3 dopamine receptor (human) agonism. hit rate 0.58% among 410,000. max activation, %. D3R DiscoveRx beta-arrestin cells, luminescence, 90 min; in the data active means max activation above about 30%; further: 0% is about no effect
#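 Agonist-mode cell screen: cells plated at 1500/well and incubated overnight at 37 °C, then exposed to library compounds for 90 min at 37 °C. Detection reagent was added for 30–60 min at room temperature, and luminescence was read.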
# D1 PAM: potentiators of human D1 dopamine receptor; P21728; HEK293 TREx D1 cells, calcium flux, dopamine EC20 potentiation; AID 504651; potentiation, % at 10 µM; hit rate 0.036% among 360,000; in the data active means potentiation above about 30%; further: 0% is about no effect
# D1 antag: antagonists of human D1 dopamine receptor; HEK293 TREx D1 cells, calcium flux, dopamine EC80; stronger effect = lower value; AID 504652; activity change, negative = inhibition, % at 10 µM; P21728; hit rate 3.2% among 360,000; in the data active means activity change below about -30%; further: on the % scale 0 is the no-effect control and ±100 the full control effect
#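 Compound effects on dopamine-evoked calcium signalling were measured in tetracycline-induced HEK293 Trex D1 cells. Dopamine at EC80 followed a 180 s compound pre-read, and fluorescence was tracked kinetically for 180 s more.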
# D1 ag: human D1 receptor agonism; P21728; activation, % at 2 µM; hit rate 1% among 360,000; HEK293 T-REx D1 cells, calcium flux, agonist mode; AID 504660; in the data active means activation above about 30%; further: 0% is about no effect
#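 Agonism was scored from calcium flux recorded over 180 s (1 read/s) after pintool compound addition, following a 10-cycle baseline. Cells were inducible force-coupled HEK293 TREx D1, plated overnight at 30 C and loaded with no-wash calcium dye.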
# * = called active by the depositor; ? = inconclusive; nt = no result given; ! = not confirmed by another sample. Shown are actives, neighbours in structure and some others; about 6.1% of the full set was active somewhere.
SMILES,DRD3 antagonist,D3 ag,D1 PAM,D1 antag,D1 ag
N#C/C(=C/C1=C(N2CCOCC2)C(=C/c2cccc([N+](=O)[O-])c2)/CC1)C(=O)Nc1ccccc1F,-17,39*,nt,nt,nt
Cc1ccc(-c2csc3nc(-c4ccncc4)[nH]c(=O)c23)cc1,25,27,-15,-34*,10
O=C(/C=C/c1ccccc1)NC(NC(=S)Nc1ccc(Cl)cc1)C(Cl)(Cl)Cl (centres undefined),-19,-6,-3,-3,6
Cc1cnc(CN2CCCC(C(=O)c3ccc4c5c(cccc35)CC4)C2)[nH]1 (centres undefined),-53*,-17,-2,16,9
NCC(c1ccc(Cl)cc1Cl)c1c[nH]c2ccccc12 (centres undefined),-2,4,-3,-11,41*
COC(=O)c1sccc1NC(=O)c1c(C)noc1C,18,1,-10,3,0
Cn1ncc(Cl)c1C(=O)Nc1ccc(Cl)cn1,-20,-8,-1,1,0
CN(CC(=O)Nc1ccc(F)cc1)C(=O)c1cccc(S(=O)(=O)N2CCN(c3ccc(F)cc3)CC2)c1,-6,-17,-2,-39*,9
O=C1C(Nc2ccc(O)cc2)=C/C(=N/S(=O)(=O)c2cccs2)c2ccccc21,-85*,-31,-4,-7,13
CCOC(=O)c1nn(-c2ccc(C)cc2)c(=O)cc1OCC(=O)Nc1cccc(C)c1,-3,-8,-11,0,7
COc1ccc(NC2CCCN(C(=O)CCN3Cc4ccccc4C3=O)C2)cc1 (centres undefined),-5,-3,-3,-94*,2
Cc1cccc(NC(=O)NC2CCCc3ccccc32)c1 (centres undefined),-7,5,0,-44*,2
Cc1cccc(N(C)C(=O)CCS(=O)(=O)c2ccc3c(c2)n(C)c(=O)c(=O)n3C)c1,nt,4,-5,-32*,-1
C=CCSc1nc2ccccc2n1C(=O)/C=C/c1ccc(OC)c(OC)c1,-10,-17,-1,-5,2
Cc1cccc(C(=O)N/N=C/c2ccncc2)c1,-27,-1,-8,-37*,0
Cn1c(=O)n(C)c2cc([N+](=O)[O-])c(N3CCN(C(=O)c4ccc(Cl)cc4)CC3)cc21,-17,-20,-1,-57*,2
COc1cccc(CNC(=O)COc2cc(=O)n(C)c3ccccc23)c1,nt,-5,-4,2,1
O=C(N/C(=C\c1cccnc1)C(=O)N1CCOCC1)c1ccco1,0,-1,-6,-33*,1
CC(=O)NCCc1c[nH]c2ccc(OCc3ccccc3)cc12,-8,0,nt,nt,nt
Cc1cc(=O)oc2ccc(OCC(=O)N(Cc3ccc(F)cc3)Cc3ccco3)cc12,0,2,-6,-42*,17
O=C(Cn1nc2ccccc2n1)N/N=C/c1cc([N+](=O)[O-])ccc1O,-65*,1,-5,-3,1
CC(C)NC(=O)c1ccc(-n2c(-c3ccccc3)cc3c2CCCCC3)cc1,nt,-18,-4,-8,1
CCc1ccccc1N1C(=O)N(Cc2cccc(Cl)c2)c2ccccc2S1(=O)=O,nt,-8,-3,-18,4
CNC(=O)CSc1nnc(-c2ccc3c(c2)OCO3)n1C,-7,-6,5,-9,-1
O=[N+]([O-])c1ccc(N=Nc2c(Cl)cc(O)cc2Cl)cc1,-13,-1,-13,-46*,21
SMILES,DRD3 antagonist,D3 ag,D1 PAM,D1 antag,D1 ag
COC(=O)c1cc(S(=O)(=O)Nc2nn(C)c3ccccc23)oc1C,8,-3,-6,-4,0
CCCCn1c(SCC(=O)NCc2ccc(C)cc2)nc2c(sc3ccccc32)c1=O,nt,3,-3,-17,-1
CCc1ccc(NC(=O)CN2CCCN(Cc3cccc(Cl)c3)S2(=O)=O)cc1,nt,-9,-1,-8,2
COc1cccc2sc3ccc(NCc4ccc5c(c4)OCO5)cc3c(=O)c12,12,-14,3,0,31*
Cc1cc(NO)c(C(C)C)cc1N=O,-14,-3,-10,-29,36*
O=C(CSc1nc2ccccc2nc1Cc1ccccc1)N1CCc2ccccc21,nt,-3,-2,11,1
CCN(CC)S(=O)(=O)c1ccc(S(=O)(=O)N(Cc2ccccn2)Cc2ccco2)cc1,15,3,-12,-56*,31*
CCSc1nnc(NC(=O)c2nc(S(=O)(=O)Cc3ccc(F)cc3)ncc2Cl)s1,-68*,-18,9,-1,1
O=C(NCc1nc2ccccc2[nH]1)c1c(F)cccc1F,nt,-7,-4,1,0
CCOC(=O)Cc1cc(=O)[nH]c(/N=C(\N)Nc2ccc(C)cc2C)n1,25,3,-31,-38*,4
C=CCNc1ncnc2c1[nH]c1ccc(Cl)cc12,1,3,-2,nt,35*
CC(=O)c1nc2ccccc2n1S(=O)(=O)c1ccc(Cl)cc1,-7,-8,-10,-36*,5
CC1(C(=O)NS(=O)(=O)c2ccc(Cl)cc2)CCN1C(=O)c1cccc(F)c1 (centres undefined),-27,-4,nt,nt,nt
Cc1cc(C(=O)NCc2ccccc2Cl)c2c(C)nn(-c3cccc(F)c3)c2n1,nt,22,0,-7,6
CCOc1ccc(C(=O)OCCN(CC)CC)cc1,6,-5,-3,-3,-1
CN1CCCN(C(=O)c2ccc(Cl)cc2)CC1,?,-8,-2,-1,2
CC(C)N1CCc2c(sc(NC(=O)c3ccc(S(=O)(=O)N(C)C4CCCCC4)cc3)c2C(N)=O)C1,nt,-17,-1,-15,66*
Cc1ccc(NC(=S)NCc2ccccc2)c(C)c1,-8,-9,2,-26,7
CC(=O)N1CCc2cc(S(=O)(=O)NC(Cc3ccccc3)C(=O)Nc3cc(C)ccn3)ccc21 (centres undefined),-71*,-12,2,-7,1
COC(=O)Cc1c(C)c2ccc(O)c(CN3CCCC(C)C3)c2oc1=O (centres undefined),-54*,-8,-4,3,0
CCN(CC)C(=O)CSc1nc(N)c(C(=O)Nc2ccc(OC)cc2)s1,9,3,-1,-32*,3
CCOC(=O)CSc1nc2c(cnn2-c2ccc(F)cc2)c(=O)[nH]1,0,11,5,7,3
CC1(C)N=C(SCc2ccc(F)cc2)c2ccccc2N1,nt,-30,2,2,3
Fc1ccc(CNC(=S)Nc2ccc(OC(F)F)cc2)cc1,-4,2,-7,-42*,26
O=C(NCCCn1ccnc1)c1cc2ccccc2oc1=O,19,2,-4,0,1
